# Source: PubChem BioAssay
# SENP8 block-1 = inhibitors of human SENP8 protease; AID 2540; purified SENP8, Z-RLRGG-aminoluciferin cleavage, luminescence; actives 1.2% (n = 330,000); inhibition, % at 10 µM; in the data active = inhibition above about 50%
# SENP6 block = SENP6 protease inhibition | Recombinant SENP6 catalytic domain, aminoluciferin luminescence | inhibition, % at 10 µM | actives 1.8% (n = 330,000) | AID 2599;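 active = inhibition above about 50% at the single tested dose, limit read from the data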;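 also: plate controls were DMSO wells with enzyme for no effect and DMSO wells lacking enzyme for full effect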
# Target sequence (Q9GZR1 628-1112 limits assumed): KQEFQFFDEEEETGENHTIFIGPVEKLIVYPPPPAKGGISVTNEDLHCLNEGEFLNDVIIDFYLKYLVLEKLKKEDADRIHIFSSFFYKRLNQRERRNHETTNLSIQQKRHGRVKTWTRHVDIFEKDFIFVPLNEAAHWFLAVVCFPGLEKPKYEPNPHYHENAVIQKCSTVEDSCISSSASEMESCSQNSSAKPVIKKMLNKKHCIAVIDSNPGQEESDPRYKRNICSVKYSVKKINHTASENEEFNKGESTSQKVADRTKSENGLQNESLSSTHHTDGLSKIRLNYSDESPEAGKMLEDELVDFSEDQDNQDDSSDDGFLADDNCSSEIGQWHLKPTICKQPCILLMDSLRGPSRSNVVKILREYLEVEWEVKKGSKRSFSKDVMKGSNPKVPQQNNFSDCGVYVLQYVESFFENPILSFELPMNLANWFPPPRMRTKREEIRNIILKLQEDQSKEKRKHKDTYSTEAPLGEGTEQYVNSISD
# Platelet DG rel = platelet dense granule release activity | human platelet-rich plasma, SFLLRN dense granule ATP release, luminescence | inhibition, %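 (compounds screened at 7.5 µM in platelet-rich plasma)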 | actives 0.22% (n = 300,000) | AID 1663;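 active = mean replicate score, as percent of positive control, at or above 50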
# SENP8 block-2 = inhibitors of human SENP8 protease. Q96LD8. recombinant SENP8, Nedd8 substrate fluorescence. inhibition, % at 20 µM. actives 0.64% (n = 360,000); in the data active = inhibition mostly above about 40%, no sharp cut-off; inactive = mostly below about 27%
# SENP7 block = SENP7 protease inhibition; Q9BQF6; actives 1.5% (n = 330,000); AID 434973; recombinant SENP7, Z-RLRGG-aminoluciferin luminescence, 40 min; inhibition, % at 5 µM;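 active = inhibition above about 50% at the single test dose, limit read from the data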;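 also: plate controls were DMSO with enzyme for no effect and no enzyme buffer wells for full effect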
# SENP8 conf = confirmation of human SENP8 protease inhibitors | actives 15% (n = 1,400) | shares compounds with SENP8 block-2 | purified SENP8, Nedd8-AMC/pro-Nedd8 cleavage fluorescence, 30 min | AID 624319 | inhibition, % at 25 µM; in the data active = inhibition mostly above about 39%, no sharp cut-off; inactive = mostly below about 34%
# Active calls of the source: *; . = no result given; ! = not confirmed by another sample. Sampled rows, rich in hits. Any-hit rate of the full collection: about 2.4%.
SMILES,SENP8 block-1,SENP6 block,Platelet DG rel,SENP8 block-2,SENP7 block,SENP8 conf
O=C(NCc1ccc2c(c1)OCO2)C1CCN(c2nccc(C(F)(F)F)n2)CC1,0,-24,6,-68,4,.
CC(=O)Nc1ccc(S(=O)(=O)N2CCN(C(=O)CCC3CCCC3)CC2)cc1,-5,2,8,46*,-7,11
CCn1c(C)nc2cc(C(=O)NNC(=O)c3ccc(C)cc3)ccc21,4,2,.,-41,6,.
CCc1nc2ccc(C(=O)O)cc2nc1CC,3,5,5,-26,1,.
COc1cc(O)c2c(=O)cc(-c3ccccc3)oc2c1,-10,-11,-5,53*,2,5
CC(C)c1noc2ncc(C(=O)c3cc(Cl)cc(Cl)c3O)cc12,-6,-3,-5,46*,2,18
COc1cc(/C=C/C(C)=NNc2ccccc2)ccc1O,.,.,.,-47,.,.
COc1ccc2nc(NC(C)=O)sc2c1,5,-5,-2,28,31,.
CSc1ccc(/C=C/C(=O)c2ccc(NC(=O)C(C)C)cc2)cc1,-8,0,2,-413,8,.
O=C1Cc2ccccc2C(=O)N1Cc1cccc(Cl)c1,.,.,4,103*,.,46*
O=c1ccc(Br)c[nH]1,10,11,2,42*,14,22
CC(=O)N(O)CCCCCNC(=O)CCC(=O)N(O)CCCCCNC(=O)CCC(=O)N(O)CCCCCN,1,-2,-3,50*!,4,19
CCN1C(=O)/C(=c2\o/c(=C3\C=Cc4ccccc4N3CC)c(=O)n2CC)SC1=S,.,.,5,13,.,.
COC(=O)c1cccc(Cn2c(Cl)c(/C=N/NC(=O)c3ccco3)sc2=O)c1,-5,5,1,-34,3,.
Cc1ccc(SCc2nnc(NC(=O)c3ccccc3)s2)cc1,2,3,-4,40*,9,12
c1ccc(CCNc2nc(-c3cccnc3)cs2)cc1,-4,-5,0,6,4,.
CCSc1nc(N)c2c3c(sc2n1)CCC3,-4,3,-1,-147,5,.
Cc1nc(-c2nc(-c3c(C(=O)NNC(=O)Nc4ccccc4)noc3C)cs2)cs1,-3,-13,-12,8,2,.
Cc1cccc(CSc2nc3c(c(-c4cccs4)c2C#N)CN(C)CC3)c1,6,-3,-10,40*,1,4
CCCNC(=O)c1cc(C2CCCN(S(=O)(=O)c3cccc4cccnc34)C2)on1 (configuration not stated),.,.,.,2,.,.
C[C@@H]1CN([C@@H](C)CO)C(=O)c2cc(Br)cnc2O[C@H]1CN(C)C(=O)c1ccc2c(c1)OCO2,.,.,.,-11,.,.
O=[N+]([O-])c1c(Nc2ccccc2O)cc(Cl)c2nonc12,-4,12,40,42*,-5,12
NC(=O)CC(NC(=O)c1ccccc1)c1ccc(NCCc2ccc(Cl)cc2)c([N+](=O)[O-])c1 (configuration not stated),-5,1,-1,44*,1,-1
CC(C)(C)c1ccc(C(=O)NNc2cc(N3CCOCC3)nc(N3CCOCC3)n2)cc1,3,45,-4,10,31,.
CC1CCc2nc(NC(=O)Nc3ccc4c(c3)OCO4)sc2C1 (configuration not stated),2,-8,3,42*,2,9
SMILES,SENP8 block-1,SENP6 block,Platelet DG rel,SENP8 block-2,SENP7 block,SENP8 conf
Cc1n[nH]c(=O)c2c(NC(=O)CSc3nc4ccccc4c(=O)n3CCCOC(C)C)oc(C)c12,1,10,3,-5,-11,.
CC[C@]12C(=O)N(C)C[C@H]([C@@H]3C(=O)N(C)C(=O)[C@@H]31)N2C(=O)c1ccc(Cl)c(Cl)c1,.,.,.,-11,.,.
CCOC(=O)c1ccc(N2C(=O)c3n[nH]c(C)c3C2c2ccc(OC)cc2OC)cc1 (configuration not stated),3,-3,-5,10,1,.
C(=N\Nc1ccccn1)/c1c[nH]c2ccccc12,6,18,2,-148,-8,.
N#CC1=C(N)Oc2n[nH]c(-c3cccs3)c2C1c1cccs1 (configuration not stated),11,33,4,59*,24,15
COc1ccc(NCc2nnc(SCC(=O)Nc3ccccc3OC)o2)cc1,2,-4,17,46*,-7,37
CN1C(=O)N(C)c2cccc3cccc1c23,1,1,0,11,7,.
CCOc1ccc(OCC(=O)Nc2ccc(S(=O)(=O)Nc3cc(C)nc(C)n3)cc2)cc1,-2,-11,-6,42*,-5,5
O=C(c1ccc(N2CCCC2)c([N+](=O)[O-])c1)N1CCc2ccccc2C1,-4,4,16,50*,-3,13
CN(C)C1(CN=Cc2cc(Cl)cc([N+](=O)[O-])c2O)CCCCC1,1,24,5,40*,3,24
CCCC(=O)OCCNc1cc(SCc2ccco2)c2nonc2c1[N+](=O)[O-],26,32,8,62*,18,6
CCOC(=O)c1sc(=NC(=O)c2cccc(OC)c2)n(C)c1C,-4,-13,-7,-280,33,.
CCOc1ccccc1CNC(=O)c1ccc(NC(=O)C2=CSCCO2)cc1,2,7,-1,-8,7,.
Nc1c(C(=O)c2ccccc2)sc2nsc(SCCN3CCCC3)c12,-8,-12,7,44*,-3,13
COc1cccc(N(C(=O)CNC(=O)c2ccco2)C(C(=O)NC2CCCC2)c2cccnc2)c1 (configuration not stated),2,14,-2,12,-9,.
CCOC(=O)NC(=O)c1cn(Nc2ccccc2)c(=O)[nH]c1=O,-4,-3,-3,26,2,.
CN(C)c1ccc(NC(=S)c2ccc3ccccc3n2)cc1,-12,5,10,42*,-14,18
Cc1nn(C)cc1/C=N/O,-1,-9,-8,3,8,.
O=[N+]([O-])c1ccc(C2(O)CN(c3ccccc3)C3=[N+]2CCS3)cc1 (configuration not stated),-6,6,9,25,7,.
O=C(NC1CCCCC1)C(c1ccnc2ccccc12)N1CCc2ccccc2C1 (configuration not stated),.,.,.,51*,.,91*
Cc1cc(C)n(-c2ccc(C(=O)OCC(=O)Nc3ccc(S(=O)(=O)N4CCCCC4)cc3)cc2)n1,-11,-11,4,48*,-2,17
Cc1cc(C)c(S(=O)(=O)NCc2csc(C)n2)c(C)c1,-6,-16,4,11,-6,.
CN(C)c1cccc2c1c(NC(=O)c1ccc(F)cc1)nn2C,8,0,-13,55*,8,15
CC(C)(C)c1ccc(NC(=O)c2c(F)cccc2Cl)cc1,-3,-7,1,-8,2,.
NC(=S)Nc1cccc2cccnc12,3,-4,-2,5,4,.
O=C(CCCCCNC(=O)N1CCn2c1nc1ccccc12)N[C@H](C(=O)O)c1ccccc1,2,2,2,52*,3,20
